Screens as filed in PubChem BioAssay.
An excerpt weighted towards active compounds, which were near 5.4% of everything screened.
DAX1 inh = inhibitors of human orphan nuclear receptor DAX1 (NR0B1) | P51843 | HEK293 Gal4-DAX1 luciferase reporter, luminescence | inhibition, % at 6.75 µM | actives 0.99% (n = 340,000) | AID 504766;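 active = inhibition above the mean over all tested compounds plus 3 SD, cut at about 4.2% in these data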;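 also: 0% = DAX1-transfected cells with DMSO and 100% = empty-vector control cells with DMSO; inhibition shows as a rise in luminescence from relieved DAX1 repression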
FXN GAA850 act = frataxin GAA850 promoter activation; HEK293 lucGAA850 FXN promoter luciferase reporter, 24 h; percent of 10 µM SAHA response; activation, % at 6 µM; actives 0.56% (n = 360,000); AID 540364;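 active = activation above the average of all compounds screened plus 3 SD, cutoff fixed separately per campaign, cut at about 7.5% in these data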;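 also: 0% = DMSO wells and 100% = 10 µM SAHA wells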
AHR activator = human AHR activation. actives 2.5% (n = 320,000). AHR-responsive luciferase reporter cells, luminescence. P35869. activation, % at 5 µM; in the data active = activation above about 47%;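 also: 0% = vehicle wells and 100% = reference agonist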
HSF1 activator = increases HSF-1 driven luciferase reporter signal. NIH3T3-HGL HSF-1 luciferase reporter, MG132, 8 h; 100% = twice DMSO control signal. activation, % at 9 µM. actives 1.7% (n = 300,000). AID 504408;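 active = mean replicate activation of at least 50% with a set share of replicates each reaching 50%; inconclusive = only one of those two conditions met; inactive = mean below 50% and too few replicates reaching it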;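 also: 0% = median of the neutral control wells and 100% = twice that signal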
HSF1 inhib = HSF1 inhibition. NIH3T3-HGL HSE-luciferase, MG132-induced, luminescence 8 h; hits give low values. activity change, negative = inhibition, % at 7.5 µM (by protocol). actives 0.77% (n = 300,000). AID 2098;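 active = more than half of replicate wells show activity change below -50%, luminescence cut by over half; inconclusive = some wells, but at most half, below -50%; inactive = no replicate well below -50%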;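 also: luciferase reports HSF-1 transcriptional activity via heat shock element; 0% = median of DMSO wells and -100% = zero luminescence signal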
* hit, by the source's call; ? = inconclusive; . = not tested or not shown.

SMILES	DAX1 inh	FXN GAA850 act	AHR activator	HSF1 activator	HSF1 inhib
COc1ccc(C2N(c3ccc(OC)cc3)C(=O)C3CCCN32)cc1 (centres undefined)	5.3*	-0.1	-1.5	9.9	2.0
Oc1[nH]c2ccc(Br)cc2c1N=Nc1ccc(C(F)(F)F)cn1	0.4	0.5	64.4*	-24.0	-4.4
CNS(=O)(=O)c1cccc(C(=O)OCC(=O)Nc2ccc(OC)cc2[N+](=O)[O-])c1	4.3*	0.3	-0.7	30.9	27.9
COc1ccccc1CNC(=O)c1csc2c1CCCC2	0.7	2.9	1.9	13.1	6.4
Cc1cc(NC(=O)c2ccc(C)c([N+](=O)[O-])c2)no1	1.2	3.1	-2.4	-47.4	-33.4
CCC(=O)Nc1ccc(/C=C(\C(C)=O)C(=O)c2ccccc2)cc1	-1.7	-0.5	-3.6	29.8	10.6
COc1ccc(NC(=O)C2(C)Cc3c(-c4cccc(C(N)=O)c4)ccnc3O2)cc1OC (centres undefined)	.	-1.6	.	.	.
COc1cc(S(=O)(=O)N2CCOCC2)ccc1NC(=O)COC(=O)c1ccccn1	0.4	0.1	0.4	4.7	2.7
Cc1cccc2cc3c(N)c(C#N)sc3nc12	-0.8	-0.6	-6.6	-62.9	-54.1*
O=C(Nc1ccc(F)cc1)c1ccccc1F	1.3	5.5	28.9	13.5	5.3
CSc1ccccc1C(=O)N1CCN(c2ncccn2)CC1	1.0	0.7	1.7	-76.6	-70.3*
Cc1cc(Nc2cccc(Cl)c2)c2ccccc2n1	-1.4	2.5	18.1	15.7	-0.6
O=C(c1cc(-c2ccc(Cl)cc2)n[nH]1)N1CCc2ccccc2C1	-0.8	-1.2	27.1	7.3	9.0
O=c1[nH]c(CSc2cccc[n+]2[O-])nc2ccccc12	1.9	-2.7	47.7*	1.3	-7.8
COc1ccc(C(C[N+](=O)[O-])c2c(C)[nH]n(-c3ccccc3)c2=O)cc1 (centres undefined)	0.2	0.9	17.0	12.3	7.1
Cc1ccc(-n2nc(C)c(/C=N/NC(=O)c3cccnc3)c2Cl)cc1	0.3	1.2	47.1*	12.1	3.7
O=C(OC1CCOC1=O)c1cc(Cl)ccc1[N+](=O)[O-] (centres undefined)	-0.5	0.8	1.8	58.3*	19.4
Cc1ccc(NS(=O)(=O)c2cccc(C(=O)NNC(=O)c3cccn3C)c2)c(C)c1	-0.1	3.5	2.4	1.4	-2.1
COc1ccccc1Oc1coc2cc(OCC(N)=O)ccc2c1=O	-0.7	1.6	-0.8	-7.3	-2.7
Cc1cccn2c(=O)nc(SCC(=O)N3CCC(Cc4ccccc4)CC3)nc12	0.4	2.1	-0.1	-2.9	0.2
COc1ccccc1C(=O)N/C(=C/c1ccc(Br)cc1)C(=O)N1CCOCC1	-0.3	0.6	.	.	.
Cc1cc(C)c2cc(CN(CC3CCCO3)S(=O)(=O)c3ccc4c(c3)OCCO4)c(=O)[nH]c2c1 (centres undefined)	-0.6	0.6	-1.9	61.8*	27.9
CCOc1cccc(/C=N/NC(=O)c2cccnc2)c1O	-1.4	-1.6	14.0	4.3	4.5
N/C(=N\OC(=O)c1cc([N+](=O)[O-])ccc1Cl)c1ccccn1	4.0	-0.7	21.2	14.5	7.2
C/C(=N/NC(=O)CNC(=O)c1ccccn1)c1ccc([N+](=O)[O-])cc1	0.9	-0.2	13.3	-85.4	-81.2*
SMILES	DAX1 inh	FXN GAA850 act	AHR activator	HSF1 activator	HSF1 inhib
COc1ccc(-c2nc(-c3ccc(Br)cc3)no2)c(OC)c1	3.7	3.1	95.2*	24.3	16.1
CN(C)c1ccc(NC(=O)Nc2csc3ccccc23)cc1	.	2.5	72.2*	-47.6	-39.4
CCN(CC(=O)Nc1c(F)cccc1F)C(=O)c1ccccn1	-0.2	1.2	-0.5	.	.
O=C(Nc1cc([N+](=O)[O-])ccc1O)c1cccc([N+](=O)[O-])c1	-0.5	1.3	4.7	4.4	4.7
COc1ccc(/C=N/NC(=O)C2C(C=C(Cl)Cl)C2(C)C)c(OC)c1 (centres undefined)	-0.2	0.8	8.7	-3.0	-9.2
Cc1cccc(N2C(=O)N3[C@H](c4ccc(Cl)cc4)[C@@H]4C(=O)N(C5CCCCC5)C(=O)[C@@H]4[C@]3(Cc3ccc(Cl)cc3)C2=O)c1	1.5	10.3*	1.5	-6.1	7.3
N=c1ccn(O)cc1CCc1ccccc1	5.8*	-1.4	.	.	.
N#Cc1c(NC(=O)CSc2nnc(-c3ccccc3)o2)sc2c1CCCC2	-0.3	3.6	11.7	76.1*	52.4
O=C(COc1coc(CN2CCN(c3ccccc3F)CC2)cc1=O)NC1CCCC1	-0.3	1.4	-1.6	-1.2	-2.6
Cc1ccc2nc(NC(=S)NC(=O)c3cccs3)sc2c1	2.4	3.3	22.1	8.8	13.6
Cc1c(C(=O)c2no[n+]([O-])c2C(=O)c2cnn(C)c2C)cnn1C	0.1	-2.5	3.7	-94.6	-94.3*
CCOc1ccccc1NC(=O)Nc1ccccn1	0.5	2.3	54.4*	4.0	-15.8
O=C(/C=C/c1ccco1)NC(=S)Nc1nc(-c2ccc3ccccc3c2)cs1	-0.4	2.5	2.9	135.9*	94.2
CCCCCCC1CCC(c2nc(-c3ccncc3)no2)CC1 (centres undefined)	-0.3	-0.2	-1.7	-4.7	-2.9
CC(C)(C)C(=O)OCc1ccc(C2=CC(=O)CC(C)(C)C2=O)cc1	-0.2	2.0	.	.	.
COc1ccc(/C=C/C(=O)c2cc(Cl)ccc2O)c(OC)c1	0.8	3.2	24.5	64.4*	46.6
COc1ccc(-c2cn(Cc3ccc(C(N)=O)cc3)c(CCN)n2)cc1	4.1	3.2	2.1	.	.
COCCN(CCOC)c1nc(-c2ccccc2)nc2ccccc12	-1.7	1.0	.	5.0	-7.0
COC(=O)/C=C/CC(C)OS(N)(=O)=O (centres undefined)	0.9	1.5	-0.7	5.7	-1.1
CN1C(=O)C2(c3ccccc31)N(C)CC(c1ccccn1)C21SC(=S)N(Cc2ccco2)C1=O (centres undefined)	1.3	-6.1	2.4	84.9*	34.2
COc1ccc(/C(C)=N/NC2=NCCN2)cc1Cl	0.4	-0.1	.	9.6	-1.0
CCOc1cc(NC(=O)c2ccco2)c(OCC)cc1NC(=O)COc1ccccc1C	-0.6	-1.0	4.6	-2.1	-5.0
Cn1c2c(c(=O)n(C)c1=O)C(CC(=O)Nc1ccccc1)C(=O)N2 (centres undefined)	0.2	0.6	0.6	-73.0	-67.0*
CCn1c(/C=C/c2c[nH]c3ccccc23)nc2ccccc2c1=O	5.2*	5.2	19.2	81.5*	32.0
O=C(c1cc2cc(F)ccc2[nH]1)N1CCCC(Nc2ccc(F)cc2)C1 (centres undefined)	-1.1	1.2	62.8*	18.0	2.8
Cc1cc(C)c2nc(-c3ccccn3)cc(C(=O)N3CCCC3)c2c1	0.4	2.8	55.9*	-8.4	-2.5
CN(C)CCCNC(=S)Nc1ccc(-c2ccccc2)cc1	2.5	1.0	-0.2	-3.1	-5.5
COc1ccc(-c2cn[nH]c2-c2ccc(OCc3ccc([N+](=O)[O-])cc3)cc2O)cc1OC	-4.7	-4.4	14.4	56.6*	29.5
C/C(N)=C(/C#N)C(=O)CSc1nn(-c2ccc(Cl)cc2)c(=S)s1	2.2	4.2	7.6	99.3*	57.4
Cc1ccc(-c2ccc(=O)n(CCC(=O)NCCN3CCCCC3C)n2)cc1 (centres undefined)	0.1	1.4	3.2	-79.8	-74.5*
